Screening data deposited in PubChem BioAssay by SRMLSC.
This is a sample that favours compounds with a hit; in the whole collection about 6.5% have one here.
Abs 340nm = absorbance at 340 nm. compound absorbance at 340 nm, fold over control. fold change at 10 µM. 65,000 tested, under 10 active;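 active = at 10 µM dose, initial 340 nm absorbance at least 2 fold that of control wells; inactive = change under 2 fold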;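 note: initial absorbance extrapolated from kinetic A340 decline of NADH oxidation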
Fluor 339 460 = intrinsic fluorescence of library compounds, ex339/em460 – biochemical, MLSMR library, data from DPM-DC assay, artefact control, profiling panel; compound autofluorescence, ex339/em460 nm, NADH buffer; stronger effect = higher value; 1 = no-compound wells, NADH background; fluorescence fold increase at 10 µM; 65,000 compounds, 5.5% hits; AID 709;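 active = at 10 µM, mean starting fluorescence two-fold or more over control wells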;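 note: signal is the first read of a kinetic run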
NADH enzymes = blocks coupling enzymes of NAD/NADH assays. coupled PK/LDH NADH assays, four targets. IC50, µM (highest dose often 10 µM). 65,000 compounds, 0.02% hits;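 active = single-dose screening hits from any of four coupled enzyme assays that gave an IC50 when retested across doses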;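 note: the DPM-DC format reads NADH fluorescence rather than 340 nm absorbance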
Spn DPM-DC inh = S. pneumoniae DPM-DC inhibition; 65,000 compounds, 0.49% hits; AID 556; calls only at 10 µM; purified DPM-DC, PK/LDH coupled NADH fluorescence;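 active = the 320 compounds with the highest percent inhibition in the single-dose primary screen, excluding strongly autofluorescent ones, cut at about 32% in these data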;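 note: kinetic rate of NADH fluorescence loss reporting ADP formed by the decarboxylase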
Spn PMK inh = S. pneumoniae PMK inhibition; purified PMK, PK/LDH-coupled NADH absorbance 340 nm; 65,000 compounds, 0.49% hits; inhibition, % at 10 µM;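 active = top-ranked compounds by inhibition in the single 10 µM screen, taking a fixed number of the strongest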
MK inhibit = S. pneumoniae mevalonate kinase inhibition; purified MK, PK/LDH-coupled NADH absorbance 340 nm; inhibition, % at 10 µM; 65,000 compounds, 0.48% hits;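 active = ranked among the strongest by inhibition in the single 10 µM screen, a fixed top-ranked set picked for dose follow-up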
A number is an active result.

Screening CCC1Oc2ccccc2N(CC(=O)NCCCN2CCN(Cc3ccccc3)CC2)C1=O (stereo not given) returned Abs 340nm inactive, Fluor 339 460 inactive, NADH enzymes inactive, Spn DPM-DC inh inactive, Spn PMK inh inactive and MK inhibit inactive.
For COc1ccc2nc3oc(C(=O)NCc4cccs4)cc3cc2c1 the results were Abs 340nm inactive, Fluor 339 460 3.9, NADH enzymes inactive, Spn DPM-DC inh active, Spn PMK inh inactive and MK inhibit inactive.
`Cc1nc2sc(C#N)c(N)c2c2c1CCCC2` gave Abs 340nm inactive, Fluor 339 460 2.5, NADH enzymes inactive, Spn PMK inh inactive and MK inhibit inactive.
Cc1ccc(-c2nnc(-c3ccc(NC(=O)c4ccco4)cc3)o2)cc1 was read as Abs 340nm inactive, Fluor 339 460 3, NADH enzymes inactive, Spn DPM-DC inh inactive, Spn PMK inh inactive and MK inhibit inactive.
CCOC(=O)C1CCCN(C(=O)c2ccco2)C1 (stereo not given) was read as Abs 340nm inactive, Fluor 339 460 inactive, NADH enzymes inactive, Spn DPM-DC inh inactive, Spn PMK inh inactive and MK inhibit inactive.
Screening CCOC(=O)c1ccc2[nH]c(C)c(CCC(C)=O)c(=O)c2c1 returned Abs 340nm inactive, Fluor 339 460 2.1, NADH enzymes inactive, Spn PMK inh inactive and MK inhibit inactive.
Screening COc1cccc(C2CC(c3cccc(Br)c3)n3nc(N)nc3N2)c1 (stereo not given) returned Abs 340nm inactive, Fluor 339 460 inactive, NADH enzymes inactive, Spn DPM-DC inh inactive, Spn PMK inh inactive and MK inhibit inactive.
`COc1cccc(C2C(C(N)=O)=C(C)Nc3nc(-c4ccccc4Cl)nn32)c1` (stereo not given) gave Abs 340nm inactive, Fluor 339 460 inactive, NADH enzymes inactive, Spn DPM-DC inh inactive, Spn PMK inh inactive and MK inhibit inactive.
Screening N#CCn1c(C2CCCCC2)nc2ccccc2c1=O returned Abs 340nm inactive, Fluor 339 460 inactive, NADH enzymes inactive, Spn DPM-DC inh inactive, Spn PMK inh inactive and MK inhibit inactive.
For Cc1cc(=O)oc2cc(OCC(=O)N3CCCC(C)C3)ccc12 (stereo not given) the results were Abs 340nm inactive, Fluor 339 460 2.7, NADH enzymes inactive, Spn DPM-DC inh inactive, Spn PMK inh inactive and MK inhibit inactive.
For Cc1ccc(S(=O)(=O)c2c(N)n(/N=C/c3ccco3)c3nc4ccccc4nc23)cc1 the results were Abs 340nm inactive, Fluor 339 460 3.2, NADH enzymes inactive, Spn DPM-DC inh inactive, Spn PMK inh inactive and MK inhibit inactive.
`Cc1cc(C)c2c(CC(=O)N(CCC#N)Cc3cccnc3)coc2c1` gave Abs 340nm inactive, Fluor 339 460 inactive, NADH enzymes inactive, Spn DPM-DC inh inactive, Spn PMK inh inactive and MK inhibit inactive.
COC(=O)c1cc(OC)c(OC)cc1NC(=O)c1ccccc1 was read as Abs 340nm inactive, Fluor 339 460 2.2, NADH enzymes inactive, Spn PMK inh inactive and MK inhibit inactive.
`COc1ccccc1CNC(=O)N[C@@H](Cc1ccccc1)C(=O)O` gave Abs 340nm inactive, Fluor 339 460 inactive, NADH enzymes inactive, Spn DPM-DC inh inactive, Spn PMK inh inactive and MK inhibit inactive.
For Cc1oc2cc(O)ccc2c(=O)c1-c1cnn(-c2ccccc2)c1 the results were Abs 340nm inactive, Fluor 339 460 2.5, NADH enzymes inactive, Spn PMK inh inactive and MK inhibit inactive.
Cc1cccc2cc(CN(Cc3cccs3)C3(c4nnnn4C4CCCC4)CCCC3)c(=O)[nH]c12 was read as Abs 340nm inactive, Fluor 339 460 inactive, NADH enzymes inactive, Spn DPM-DC inh inactive, Spn PMK inh inactive and MK inhibit inactive.
For COc1cccc(N2CCN(C3CC(=O)N(c4ccc(F)c(Cl)c4)C3=O)CC2)c1 (stereo not given) the results were Abs 340nm inactive, Fluor 339 460 inactive, NADH enzymes inactive, Spn DPM-DC inh inactive, Spn PMK inh inactive and MK inhibit inactive.
Screening COC(=O)Cc1c(C)c2c(O)cc(C)cc2oc1=O returned Abs 340nm inactive, Fluor 339 460 2.1, NADH enzymes inactive, Spn PMK inh inactive and MK inhibit inactive.
Screening Cc1ccc(Cn2nnnc2CN2CCC(O)(c3ccccc3F)CC2)cc1 returned Abs 340nm inactive, Fluor 339 460 inactive, NADH enzymes inactive, Spn DPM-DC inh inactive, Spn PMK inh inactive and MK inhibit inactive.
CCOC(=O)Cc1c(C)c2c(C)[nH]nc2oc1=O was read as Abs 340nm inactive, Fluor 339 460 inactive, NADH enzymes inactive, Spn DPM-DC inh inactive, Spn PMK inh inactive and MK inhibit inactive.
`COc1ccc(N(C(=O)COc2ccccc2)C2C=CS(=O)(=O)C2)cc1` (stereo not given) gave Abs 340nm inactive, Fluor 339 460 inactive, NADH enzymes inactive, Spn DPM-DC inh inactive, Spn PMK inh inactive and MK inhibit inactive.
`COCCOC(=O)C1=C(C)NC(=O)NC1c1c(F)cccc1Cl` (stereo not given) gave Abs 340nm inactive, Fluor 339 460 inactive, NADH enzymes inactive, Spn DPM-DC inh inactive, Spn PMK inh inactive and MK inhibit inactive.
For Cc1nc2[nH]c(=O)c3c(n2n1)NC1=C(C(=O)CC(C)(C)C1)C3c1ccccc1 (stereo not given) the results were Abs 340nm inactive, Fluor 339 460 4, NADH enzymes inactive, Spn PMK inh inactive and MK inhibit inactive.
`O=C(c1cccnc1)N1CCc2ccccc2C1` gave Abs 340nm inactive, Fluor 339 460 inactive, NADH enzymes inactive, Spn DPM-DC inh inactive, Spn PMK inh 34 and MK inhibit inactive.
COCCCNC(=O)Cn1nnc(-c2ccccc2NC(=O)c2ccccc2F)n1 was read as Abs 340nm inactive, Fluor 339 460 inactive, NADH enzymes inactive, Spn DPM-DC inh inactive, Spn PMK inh inactive and MK inhibit inactive.
`O=C(NCc1ccc2c(c1)OCO2)c1nnc(Cc2ccc(Cl)cc2)o1` gave Abs 340nm inactive, Fluor 339 460 inactive, NADH enzymes inactive, Spn DPM-DC inh inactive, Spn PMK inh inactive and MK inhibit inactive.
Screening c1ccc(N2CCN(c3nc(NCc4ccco4)c4ccccc4n3)CC2)cc1 returned Abs 340nm inactive, Fluor 339 460 inactive, NADH enzymes inactive, Spn DPM-DC inh inactive, Spn PMK inh inactive and MK inhibit inactive.
`CCN(CC)C(=O)COc1cccc2ccccc12` gave Abs 340nm inactive, Fluor 339 460 inactive, NADH enzymes inactive, Spn DPM-DC inh inactive, Spn PMK inh inactive and MK inhibit inactive.
Screening CC1Oc2ccccc2N(CC(=O)NCCc2ccccc2)C1=O (stereo not given) returned Abs 340nm inactive, Fluor 339 460 inactive, NADH enzymes inactive, Spn DPM-DC inh inactive, Spn PMK inh inactive and MK inhibit inactive.
`COc1cc2nc(N(C)C)nc(N)c2cc1OC` gave Abs 340nm inactive, Fluor 339 460 5, NADH enzymes inactive, Spn PMK inh inactive and MK inhibit inactive.
